Assay results as given in PubChem BioAssay (Tox21).
“And” between values parts separate entries of the source, which are not always exact repeats. Equal values may be shown once. Inconclusive results are not listed. A call without a number means that no potency is given here. Where a structure was tested more than once in an assay, its records may differ in their call. The source made the active and inactive calls. Unless noted, calls follow the shape of the dose curve; as a rule, active = well fitted curve in the direction sought with a large enough effect in the repeat runs; inconclusive = weak or mixed curves; inactive = no such curve, though single readings can be large; an effect the other way counts as inactive or inconclusive.

Assays:
[1] = qHTS assay to identify small molecule agonists of the farnesoid-X-receptor (FXR) signaling pathway - cell viability counter screen (AID 743218); also: nearly all actives have a fitted effect of over 45% in size; also: potency is read from the fitted curve at half-maximal effect
Method in brief: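 After 16 h at 37 C with test compounds, FXR-bla HEK 293T cells were given LiveBLAzer B/G substrate for 2 h at RT and then CellTiter-Glo; luminescence was taken after 30 min.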

[2] = qHTS assay to identify small molecule antagonists of the farnesoid-X-receptor (FXR) signaling pathway - cell viability counter screen (AID 743221; active = well fitted cell-killing curve with a large enough effect in the repeat runs, not every such curve was filed as active; also: nearly all actives have a fitted effect of over 50% in size; also: potency is read from the fitted curve at half-maximal effect)
Method in brief: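 Cytotoxicity is taken from ATP luminescence (CellTiter-Glo, 30 min, room temperature) in FXR-bla HEK 293T cells previously incubated 16 h at 37 C with compound and chenodeoxycholic acid at 50 uM final.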

[3] = target: Vitamin D3 receptor (Homo sapiens) (UniProt P11473); test: qHTS assay to identify small molecule agonists of the vitamin D receptor (VDR) signaling pathway (AID 743222; calls by dose curve)
Method in brief: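 VDR-bla cells were seeded, left 4 h, treated with compounds in DMSO for 16 h, incubated 2 h at RT with B/G FRET substrate, and read for fluorescence.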

[4] = target: Vitamin D3 receptor (Homo sapiens) (UniProt P11473); test: qHTS assay to identify small molecule antagonists of the vitamin D receptor (VDR) signaling pathway (AID 743223; active = well fitted inhibition curve with a large enough effect in the signal ratio in the repeat runs, not every such curve was filed as active; the % refers to the signal ratio; also: potency is read from the fitted curve at half-maximal effect)
Method in brief: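 Quantitative HTS in VDR-bla reporter cells stimulated with 1alpha,25-dihydroxyvitamin D3, 3 nM final. Compound exposure 16 h, 37C, 5% CO2. Read-out: beta-lactamase FRET substrate fluorescence, 2 h RT.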

[5] = qHTS assay to identify small molecule agonists of the vitamin D receptor (VDR) signaling pathway - cell viability counter screen (AID 743224); also: nearly all actives have a fitted effect of over 50% in size; also: potency is read from the fitted curve at half-maximal effect
Method in brief: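 Here cell health was gauged by luminescent ATP detection (CellTiter-Glo, 30 min RT) in VDR-bla cells that had been incubated with test compounds for 16 h at 37C and 5% CO2.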

[6] = qHTS assay to identify small molecule antagonists of the vitamin D receptor (VDR) signaling pathway - cell viability counter screen (AID 743225); also: nearly all actives have a fitted effect of over 50% in size; also: potency is read from the fitted curve at half-maximal effect
Method in brief: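 Same-well multiplex: following 16 h treatment of HEK 293T cells carrying a UAS-driven beta-lactamase reporter with compound and agonist (3 nM final), and a 2 h FRET substrate step, CellTiter-Glo was added and luminescence read after 30 min.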

[7] = qHTS assay to identify small molecule agonists of the NFkB signaling pathway - cell viability counter screen (AID 1159515; calls by dose curve; also: nearly all actives have a fitted effect of over 55% in size; also: potency is read from the fitted curve at half-maximal effect)
Method in brief: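 5 hr compound treatment of NFkB-bla ME-180 cells (2,000/well, seeded overnight beforehand), followed by reporter substrate for 1.5 hr. CellTiter-Glo added afterward; luminescence after 30 min RT.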

[8] = qHTS assay to identify small molecule agonists of the endoplasmic reticulum stress response signaling pathway - cell viability counter screen (AID 1159517; calls by dose curve; also: nearly all actives have a fitted effect of over 50% in size; also: potency is read from the fitted curve at half-maximal effect)
Method in brief: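 ESRE-bla HeLa cells, 1,500 per well, seeded overnight then treated with compounds for 5 hr at 37 C. After the beta-lactamase read, viability in the same wells is measured by CellTiter-Glo luminescence after 30 min at room temperature.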

[9] = target: Nuclear receptor ROR-gamma (Homo sapiens) (UniProt P51449); test: qHTS assay to identify small molecule antagonists of the retinoid-related orphan receptor gamma (ROR-gamma) signaling pathway (AID 1159521; also: nearly all actives have a fitted effect of over 50% in size; also: potency is read from the fitted curve at half-maximal effect)
Method in brief: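 Inducible-expression reporter assay: doxycycline (1 uM final) switched on RORγ in CHO cells bearing a ROR response element-luciferase construct, with test compounds present from 2 h beforehand. Decreased luminescence after 16 h defined antagonist activity.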

[10] = qHTS assay to identify small molecule agonists of the AP-1 signaling pathway - cell viability counter screen (AID 1159525; calls by dose curve; also: nearly all actives have a fitted effect of over 55% in size; also: potency is read from the fitted curve at half-maximal effect)
Method in brief: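 AP-1-bla ME-180 cells in Opti-MEM with 0.5% dialyzed FBS, compound exposure 5 h at 37 C in 15-point titration. Viability read in the same wells as ATP content by CellTiter-Glo luminescence, normalised to tetra-n-octylammonium bromide and DMSO controls.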

[11] = qHTS assay to identify small molecule agonists of the AP-1 signaling pathway (AID 1159526; calls by dose curve; also: potency is read from the fitted curve at half-maximal effect)
[12] = target: Retinoic acid receptor RXR-alpha (Homo sapiens) (UniProt P19793); test: qHTS assay to identify small molecule agonists of the RXR signaling pathway (AID 1159527; calls by dose curve; also: nearly all actives have a fitted effect of over 35% in size)
Method in brief: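 Compounds in DMSO were added to RXR-alpha-UAS-bla HEK 293T cells kept in 2% charcoal-stripped serum, and incubated 16 hr at 37 C with 5% CO2. Reporter signal came from a 2 hr B/G FRET substrate step.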

[13] = qHTS assay to identify small molecule agonists of the RXR signaling pathway - cell viability counter screen (AID 1159529); also: nearly all actives have a fitted effect of over 50% in size; also: potency is read from the fitted curve at half-maximal effect
Method in brief: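 Counter screen: CellTiter-Glo luminescence. Cells: RXR-alpha-UAS-bla HEK 293T. Medium: 2% charcoal-stripped FBS. Treatment: 16 h, 37 C. Reagent incubation: 30 min, RT.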

[14] = qHTS assay to identify small molecule antagonists of the retinoid acid receptor (RAR) signaling pathway - cell viability counter screen (AID 1159551); also: nearly all actives have a fitted effect of over 35% in size; also: potency is read from the fitted curve at half-maximal effect
Method in brief: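 Seed C3RL4 cells; next day add compound, then retinol to 1 uM final; incubate 6 h at 37 C; add CellTiter-Glo; read luminescence after 30 min at RT.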

[15] = target: Peroxisome proliferator-activated receptor delta (Homo sapiens) (UniProt Q03181); test: qHTS assay to identify small molecule agonists of the peroxisome proliferator-activated receptor delta (PPARd) signaling pathway (AID 743212; calls by dose curve)
Method in brief: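 GeneBLAzer UAS-bla HEK293H cells carrying a PPARδ construct were exposed to compounds at 37 °C. Beta-lactamase activity was read by FRET fluorescence after 2 h at room temperature with LiveBLAzer B/G substrate.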

[16] = qHTS assay to identify small molecule antagonists of the peroxisome proliferator-activated receptor delta (PPARd) signaling pathway - cell viability counter screen (AID 743213); also: nearly all actives have a fitted effect of over 50% in size
Method in brief: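 Viability counter-screen, qHTS format: PPARd-bla HEK293H, L165041 300 nM final, 17 h compound exposure at 37 C, CellTiter-Glo luminescence after 30 min RT.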

[17] = target: Bile acid receptor (Homo sapiens) (UniProt Q96RI1); test: qHTS assay to identify small molecule antagonists of the farnesoid-X-receptor (FXR) signaling pathway (AID 743217; active = well fitted inhibition curve with a large enough effect in the signal ratio in the repeat runs, not every such curve was filed as active; the % refers to the signal ratio; also: potency is read from the fitted curve at half-maximal effect)
Method in brief: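 In this cell-based antagonist screen, inhibition of CDCA-driven (50 uM final) UAS-beta-lactamase expression in HEK 293T cells was measured by FRET fluorescence following 16 h compound exposure at 37 °C.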

[18] = target: Bile acid receptor (Homo sapiens) (UniProt Q96RI1); test: qHTS assay to identify small molecule agonists of the farnesoid-X-receptor (FXR) signaling pathway (AID 743220; active = well fitted activation curve with a large enough effect in the signal ratio in the repeat runs, not every such curve was filed as active; the % refers to the signal ratio)
Method in brief: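 Beta-lactamase reporter under UAS control in GeneBLAzer FXR HEK 293T cells (5000/well) measured with LiveBLAzer FRET substrate after 2 h at room temperature. Compound exposure lasted 16 h at 37C.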

[19] = qHTS assay to identify small molecule antagonists of the retinoid-related orphan receptor gamma (ROR-gamma) signaling pathway - cell viability counter screen (AID 1159520); also: nearly all actives have a fitted effect of over 50% in size; also: potency is read from the fitted curve at half-maximal effect
Method in brief: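 Tet-on ROR gamma CHO cells were given compounds for 2 hr, then doxycycline hyclate at 1 uM final, and incubated 16 hr at 37 C. Viability was measured as ATP content by CellTiter-Glo luminescence.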

Chain of Peroxisome proliferator-activated receptor delta (Homo sapiens) (Q03181 whole entry, looked up): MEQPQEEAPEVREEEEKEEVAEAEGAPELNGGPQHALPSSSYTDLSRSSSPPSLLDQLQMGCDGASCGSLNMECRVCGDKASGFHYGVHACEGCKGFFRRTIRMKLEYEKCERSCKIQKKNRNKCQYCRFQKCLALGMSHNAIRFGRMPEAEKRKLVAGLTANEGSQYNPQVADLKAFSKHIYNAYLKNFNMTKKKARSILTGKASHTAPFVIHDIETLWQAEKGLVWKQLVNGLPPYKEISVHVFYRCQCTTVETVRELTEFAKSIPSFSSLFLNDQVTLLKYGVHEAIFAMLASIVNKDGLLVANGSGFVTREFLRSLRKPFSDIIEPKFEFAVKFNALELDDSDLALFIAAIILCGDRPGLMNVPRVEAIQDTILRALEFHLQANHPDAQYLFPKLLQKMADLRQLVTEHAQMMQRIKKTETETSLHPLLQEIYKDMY
Chain of Bile acid receptor (Homo sapiens) (Q96RI1 whole entry, looked up): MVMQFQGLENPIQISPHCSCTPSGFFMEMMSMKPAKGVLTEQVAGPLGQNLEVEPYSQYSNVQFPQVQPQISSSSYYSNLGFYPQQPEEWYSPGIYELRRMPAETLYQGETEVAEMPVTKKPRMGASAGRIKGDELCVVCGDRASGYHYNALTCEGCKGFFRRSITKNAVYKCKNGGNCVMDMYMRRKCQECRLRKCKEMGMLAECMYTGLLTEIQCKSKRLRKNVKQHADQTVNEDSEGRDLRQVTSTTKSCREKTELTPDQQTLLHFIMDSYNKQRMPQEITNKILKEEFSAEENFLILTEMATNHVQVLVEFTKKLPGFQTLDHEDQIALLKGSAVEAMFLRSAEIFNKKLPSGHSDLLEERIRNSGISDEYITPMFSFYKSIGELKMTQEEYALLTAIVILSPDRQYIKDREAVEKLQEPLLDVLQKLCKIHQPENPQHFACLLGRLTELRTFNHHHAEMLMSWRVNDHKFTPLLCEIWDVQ
Chain of Vitamin D3 receptor (Homo sapiens) (P11473 whole entry, looked up): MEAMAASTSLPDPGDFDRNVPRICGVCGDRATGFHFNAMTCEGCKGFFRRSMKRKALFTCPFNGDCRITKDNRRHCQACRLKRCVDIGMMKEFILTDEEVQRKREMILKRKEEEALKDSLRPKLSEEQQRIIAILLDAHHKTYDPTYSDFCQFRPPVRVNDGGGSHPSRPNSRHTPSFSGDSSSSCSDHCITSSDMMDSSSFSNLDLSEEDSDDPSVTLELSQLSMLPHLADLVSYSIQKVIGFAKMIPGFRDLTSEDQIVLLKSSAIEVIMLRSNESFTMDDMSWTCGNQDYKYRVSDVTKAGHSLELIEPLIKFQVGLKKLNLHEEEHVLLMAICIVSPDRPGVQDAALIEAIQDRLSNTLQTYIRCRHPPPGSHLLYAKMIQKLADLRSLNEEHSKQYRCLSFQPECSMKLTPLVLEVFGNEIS
Chain of Retinoic acid receptor RXR-alpha (Homo sapiens) (P19793 whole entry, looked up): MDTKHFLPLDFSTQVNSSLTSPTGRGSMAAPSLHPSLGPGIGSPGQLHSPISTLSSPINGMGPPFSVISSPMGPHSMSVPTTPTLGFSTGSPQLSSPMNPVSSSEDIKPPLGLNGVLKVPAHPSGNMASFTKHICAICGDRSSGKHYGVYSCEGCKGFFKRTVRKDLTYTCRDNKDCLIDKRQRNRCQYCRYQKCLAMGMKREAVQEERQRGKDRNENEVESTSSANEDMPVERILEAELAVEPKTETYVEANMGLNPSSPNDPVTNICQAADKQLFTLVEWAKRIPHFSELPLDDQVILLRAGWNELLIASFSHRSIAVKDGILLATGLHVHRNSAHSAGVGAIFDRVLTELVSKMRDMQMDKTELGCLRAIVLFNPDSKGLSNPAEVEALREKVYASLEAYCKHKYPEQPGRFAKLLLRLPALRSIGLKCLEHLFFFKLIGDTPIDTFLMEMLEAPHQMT

Structure (SMILES) | Potency [1] | Potency [2] | outcome [3] | Potency [4] | Potency [5] | Potency [6] | Potency [7] | Potency [8] | Potency [9] | Potency [10] | Potency [11] | Potency [12] | Potency [13] | Potency [14] | outcome [15] | Potency [16] | Potency [17] | outcome [18] | Potency [19]
Cc1cc(-c2ccc(N)c(C)c2)ccc1N | inactive | inactive | inactive | inactive | inactive | inactive | inactive | inactive | inactive | inactive | inactive | inactive | inactive | inactive | – | – | – | – | –
C[N+](C)(C)Cc1ccccc1 | inactive | inactive | inactive | inactive | – | inactive | inactive | inactive | inactive | – | inactive | inactive | inactive | inactive | inactive | inactive | inactive | inactive | –
O=C(O)c1ccccc1O | inactive | inactive | – | – | inactive | inactive | inactive | inactive | – | inactive | inactive | – | inactive | inactive | – | – | – | – | –
CCCCCCn1cc[n+](C)c1 | inactive | inactive | – | – | – | inactive | inactive | inactive | inactive | – | inactive | – | inactive | inactive | – | inactive | – | – | –
Nc1ccc(-c2ccc(N)c(Cl)c2)cc1Cl | inactive | inactive | inactive | inactive | – | inactive | inactive | inactive | 68.6 µM (active) | – | inactive | – | inactive | inactive | – | inactive | – | – | –
CCCC[n+]1ccccc1C | inactive | inactive | – | – | – | inactive | inactive | inactive | inactive | inactive | inactive | inactive | inactive | inactive | – | inactive | – | – | –
COc1ccc(N)cc1 | inactive | inactive | – | – | inactive | inactive | inactive | inactive | inactive | – | inactive | – | inactive | inactive | inactive | – | – | – | –
CCCCCCCCCCCCCCCCn1cc[n+](C)c1 | inactive and 44 µM (active) and 21.9 µM (active) | – | inactive | 15.5 µM (active) | – | – | 44.6 µM (active) and inactive and 24.6 µM (active) | – | – | – | inactive | – | – | inactive and 61.7 µM (active) and 43.4 µM (active) | inactive | – | – | – | –
O=P1(N(CCCl)CCCl)NCCCO1 (stereo unspecified) | inactive | inactive | inactive | inactive | – | inactive | inactive | inactive | inactive | inactive | inactive | inactive | inactive | inactive | inactive | – | inactive | inactive | –
CCCCCCCCCCCCCC[P+](CCCCCC)(CCCCCC)CCCCCC | 13.9 µM (active) and 24.7 µM (active) and inactive | 22 µM (active) and 15.6 µM (active) and inactive | – | – | – | 19.6 µM (active) and 17.5 µM (active) | 19.6 µM (active) and 24.7 µM (active) and inactive | 31 µM (active) and 27.8 µM (active) and inactive | – | – | inactive | – | 8.75 µM (active) and 15.6 µM (active) | 27.4 µM (active) and 27.5 µM (active) and inactive | inactive | – | inactive | inactive | 9.73 µM (active) and 19.5 µM (active)
CCCCCCCCCCCCOS(=O)(=O)O | 49 µM (active) and 24.5 µM (active) and inactive | inactive | – | – | – | 34.7 µM (active) and inactive | inactive | inactive | – | 55 µM (active) and inactive | inactive | – | 34.7 µM (active) and 21.9 µM (active) and inactive | inactive | – | – | – | – | –
CC(=O)[O][Hg][c]1ccccc1 | 968 nM (active) and 871 nM (active) and 2.11 µM (active) | 1.09 µM (active) and 1.1 µM (active) and 2.98 µM (active) | inactive | 863 nM (active) and 2.13 µM (active) | 686 nM (active) and 871 nM (active) and 422 nM (active) | 1.37 µM (active) and 2.19 µM (active) and 2.39 µM (active) | 485 nM (active) and 549 nM (active) and 1.34 µM (active) | 485 nM (active) and 692 nM (active) and 2.13 µM (active) | 429 nM (active) and 545 nM (active) and 750 nM (active) | 1.37 µM (active) and 2.45 µM (active) and 4.25 µM (active) | – | – | 1.72 µM (active) and 1.95 µM (active) and 2.39 µM (active) | 5.4 µM (active) and 13.7 µM (active) and 16.8 µM (active) | – | – | 0.776 µM (active) | – | –
CCCCn1cc[n+](C)c1C | inactive | inactive | – | – | – | inactive | inactive | inactive | – | – | inactive | inactive | inactive | inactive | – | – | – | – | inactive
O=C(O)CC(O)(CC(=O)O)C(=O)O | inactive | inactive | inactive | inactive | inactive | inactive | inactive | inactive | – | – | inactive | – | inactive | inactive | inactive | – | – | – | inactive
CCCC[n+]1cccc(C)c1 | inactive | inactive | – | – | inactive | inactive | inactive | inactive | inactive | – | inactive | inactive | inactive | inactive | – | – | – | – | –
COP(=O)(OC)C(O)C(Cl)(Cl)Cl (stereo unspecified) | inactive | inactive | inactive | – | – | inactive | inactive | inactive | inactive | inactive | inactive | inactive | inactive | inactive | inactive | inactive | – | inactive | –
CCCCCCCCCCCCn1cc[n+](C)c1 | – | – | – | 55 µM (active) | – | – | 34.8 µM (active) and inactive | – | – | – | inactive and 43.4 µM (active) | inactive | – | 49 µM (active) and inactive | – | – | – | – | –
